This is an account of results in PubChem BioAssay AID1566 (Sanford-Burnham Center for Chemical Genomics, 2009).

Structures are written as SMILES. Where “and” joins values, the source holds several entries; their conditions need not be identical. Equal entries are not always repeated. About 1,800 (0.62%) of roughly 290,000 compounds were called active. The sample holds actives, similar compounds and a random draw of the others, so the mix is not that of the screen. Unmarked numbers belong to inactive results. No stated cut-off is given here; in the data, active means inhibition above about 50%; inactive means the rest.

This assay is described as follows: NOD2 signaling inhibitors, cell-based, luminescence, uHTS, HEK293 (AID 1566). Conditions: HEK293 NOD2/NF-kB luciferase reporter, at 4 µM, stronger effect = higher value.
Broadly, the inhibition is the drop in the measured response relative to a control, in per cent. Regarding `COc1cc(C(=O)OCC(C)=O)c([N+](=O)[O-])cc1OC`, the inhibition is 0.4%.
Consider `CCc1ccc(OCC(=O)NC(=S)Nc2ccc(C(C)=O)cc2)c(Br)c1`, for which the inhibition is 41.8%.
In the case of `Cc1cc(C)c2c(N)c(C(=O)Nc3ncc(C)s3)sc2n1`, the inhibition was 62% (active).
As for `O=C(NC1CCCC1)C(NS(=O)(=O)c1cccc2nsnc12)c1ccccc1` (stereo not drawn), the figure is 15.9%.
Then `O=S(=O)(Nc1nc2ccccc2nc1Nc1ccc2c(c1)OCO2)c1ccccc1`, with 26%; and `Cc1cc(C)c[n+](C(C)C(=O)c2ccc(-c3ccccc3)cc2)c1` (stereo not drawn), with 53.1% (active).
As for `CCc1nnc(NC(=O)CCC(=O)N2CCN(Cc3ccc(Cl)cc3)CC2)s1`, the figure is 5.9%; as for `Cc1c(/C(O)=C2/C(=O)C(=O)N(CCN(C)C)C2c2ccc(C(C)C)cc2)cnn1-c1ccccc1` (stereo not drawn), 28.4%; as for `O=C(c1ccccc1)N1CCN(CC(O)COc2cccc3ccccc23)CC1` (stereo not drawn), -10%.
`O=C(CC1C(=O)NCCN1C(=O)Nc1ccc(Cl)cc1)Nc1ccc(F)cc1` (stereo not drawn): the inhibition was 8.1%.
Then `CN1CCN(C(=S)c2cn(Cc3ccccc3F)c3ccccc23)CC1`, with 2.8%; and `COc1ccc(NC(=O)c2cccc(OC(=S)N3CCOCC3)c2)cc1`, with 18.5%; and `Cc1cc(C)n(C(C)CC(=O)N2CCc3ccccc32)n1` (stereo not drawn), with 14.5%.
On to `COc1ccc(NC(=O)c2cc3ccccc3cc2OC)cc1`, for which the inhibition was -18.7%.
Take `CSc1ccc(C(=O)C2CCCN(C(=O)CCc3c(C)nn(C)c3C)C2)cc1` (stereo not drawn): the inhibition was 50.1% (active).
Then `Cc1cccc(OCC(=O)Nc2nc3ccc([N+](=O)[O-])cc3s2)c1`, with 35%; and `Cc1nnsc1C(=O)NC1CCCc2c1cnn2-c1ccc(F)cc1F` (stereo not drawn), with 49.3%; and `CC(=O)CSc1ncnc2sc3c(c12)CCC3`, with 12.6%.
Consider `Cc1cccc2sc(NC(=O)CSc3nnnn3C)nc12`, for which the inhibition is -7%.
Then `O=C(O)Cc1sc(NCCc2ccccc2)nc1-c1ccc(F)cc1`, with -6.1%; and `Cn1c(NC2CCCCC2)cc(=O)n(C)c1=O`, with 15.2%; and `CCCCCCCCNc1ncnc2ccccc12`, with 55.7% (active).
Then `O=C1/C(=C/c2cccnc2)CC/C1=C\c1cccnc1`, with 1.3%.
Then `Cc1cnn(-c2cc(N/N=C/c3ccc(F)cc3)ncn2)c1`, with -26.9%; and `Nc1ccc2c(c1)OC1(CCCCC1)O2`, with 13.4%; and `CN(C)/N=C/C=C1\CCC/C(=C\c2ccc(F)c(F)c2)C1=O`, with 63% (active).
As for `O=C(CCS(=O)(=O)c1ccc2c(c1)NC(=O)CS2)NCc1cccs1`, the inhibition was 0.9%.
For the molecule `COC(=O)c1c(-c2cccs2)csc1NC(=O)CSc1ncnc2sc(C)c(C)c12`, the inhibition is 51.2% (active).
As for `Cc1ccccc1Nc1ccc2nonc2c1[N+](=O)[O-]`, the figure is 17.9%.
As for `C[C@@H]1C(=O)O[C@H]2[C@H]1CC[C@@]1(C)C(=O)C=C[C@@](C)(O)[C@H]21`, the figure is 1.1%; as for `Cc1sc2ncnc(NCC(c3ccccc3)N(C)C)c2c1C` (stereo not drawn), 10.2%.
As for `O=C(COC(=O)CCC(=O)c1cccs1)Nc1ccc(Cl)cn1`, the figure is -14%; as for `Cc1ccc(C(=O)CSc2ncnc3sc4c(c23)CCCC4)cc1`, 30.2%; as for `COc1ccc(COC(=O)C2=C(C)NC(=O)NC2c2ccc(O)cc2)cc1` (stereo not drawn), 5.6%.
Consider `C(=N\N(c1ccccc1)c1ccccc1)/c1ccc(N2CCOCC2)s1`, for which the inhibition was 11.6%.
As for `O=C(Nc1cc(S(=O)(=O)N2CCCC2)ccc1OCC(F)(F)F)c1ccccc1F`, the figure is 6.6%.
For the molecule `Cc1ccccc1C(=O)N1CCN(c2ccc(NC(=O)c3ccc4c(c3)OCO4)cc2)CC1`, the inhibition is -42.4%.
Then `CC(=O)N/C(=C\c1ccc2c(c1)OCO2)C(=O)NC(C(=O)O)c1ccccc1` (stereo not drawn), with 19.8%.
As for `COc1ccc(N2C(=O)c3ccccc3NC23CCC(C)CC3)cc1` (stereo not drawn), the figure is -58.1%; as for `COC(=O)C1=C(C)NC(C)=C(C(=O)OC)C1c1ccccn1`, 2.3%.
Then `CC1(C)CC1C(=O)Nc1ccc([N+](=O)[O-])cc1Br` (stereo not drawn), with 9.5%; and `O=C1CCCN2N=C(SCC(=O)Nc3cccc(C(F)(F)F)c3)SC2=N1`, with 58.1% (active); and `COc1cc2c(cc1OC)C(COc1ccc(F)cc1)N(C(C)=O)CC2` (stereo not drawn), with 2.4%.
`COc1cccc(OCC(=O)Nc2ccncc2)c1`: the inhibition was 19.9%.
As for `CCCCCCc1cc2cc(C(=O)Nc3ccccc3)c(=O)oc2cc1O`, the inhibition is -36.8%.
Then `Oc1ccc(-c2nccc(-c3cccs3)n2)cc1`, with -139%; and `COc1ccc(N2CCN(C(=O)c3nc4nc(C)cc(C)n4n3)CC2)cc1`, with 7.4%; and `CC(NC(=O)CSc1nc2ccccc2n1CCC#N)c1ccc(F)cc1` (stereo not drawn), with 19.2%.
Then `Cn1c(=O)oc2cc(S(=O)(=O)N3CCC(C(=O)N4CC=C(c5ccccc5)CC4)CC3)ccc21`, with 7.5%; and `COc1cccc(-c2nnc3sc(C4CCCCC4)nn23)c1`, with 55.3% (active).
As to `COc1ccc(NC(=O)CSc2ccc(-c3sc(C)nc3C)nn2)cc1OC`, the inhibition was 5.8%.
Then `Cc1oc(-c2ccc(Cl)cc2)nc1CS(=O)CC(=O)NCCCN1CCN(Cc2ccccc2)CC1` (stereo not drawn), with 61.5% (active); and `Cc1nc2sc(-c3ccccc3)cc2c(=O)n1N`, with -41.2%; and `O=S(=O)(Nc1cc(Sc2ncn[nH]2)c(O)c2ccccc12)c1ccccc1`, with 19%.
Then `Cc1c(Br)c([N+](=O)[O-])nn1CC(=O)Nc1ccc2nc3n(c(=O)c2c1)CCCC3`, with 17.3%; and `CC(C)(C(N)=O)N1CCN(c2ncc(C(F)(F)F)cc2Cl)CC1`, with 9.3%; and `COc1ccc(NC(=S)NCCc2ccccc2)c(C)c1`, with 1.7%.
For the molecule `C/C(=N\Nc1ccc(C)c(Cl)c1)c1ccncc1`, the inhibition is -32.8%.
As for `CCOC(=O)C1=C(c2ccccc2)O/C(=C(\C(=O)OC)C(F)(F)F)S1`, the figure is -23%; as for `Cc1cc(C(=O)COC(=O)c2ccc[nH]c2=O)c(C)n1-c1ccc(F)cc1`, -12.8%.
With `Cc1cc(C(=O)NCC2COc3ccccc3O2)c2ccccc2n1` (stereo not drawn), the inhibition was 17.7%.
Then `Brc1ccc2ncnc(NCc3ccccc3)c2c1`, with 79% (active).
Then `COc1cccc(CN2C(=O)C(C)N(C(=O)c3ccccc3)c3ccccc32)c1` (stereo not drawn), with 51% (active); and `COc1ccc(C/C(C)=N/NC(=O)c2cccnc2)cc1`, with -5.6%; and `CCOC(=O)N1CCC(NC(=O)c2ccc3c(c2)N(C)CCS3)CC1`, with 4.6%.
Then `O=C(COc1ccc(Cl)cc1)NNC(=S)NCc1ccccc1`, with -20.7%; and `CC1(C)Cc2c(ccc3ccccc23)C2=C(C(=O)N3CCCC3)C(=O)C(=O)N21`, with 52.7% (active).
For `COc1ccccc1-n1c(-c2ccccc2)c[n+]2c1CCc1ccccc1-2`, the inhibition was 49% and 41.3%.
As for `Cc1nc2scc(C)n2c(=O)c1S(=O)(=O)Nc1ccc(N2CCOCC2)c(Cl)c1`, the figure is 51.2% (active); as for `COC(=O)COc1ccc(S(=O)(=O)N2CCCCC2)cc1[N+](=O)[O-]`, 4.8%.
Then `COc1cc(/C=C2/SC(=O)NC2=O)ccc1OCc1ccccc1`, with -9.8%; and `CCCC(=O)C1=C(O)C(C(=O)OC)C(C)(C)CC1=Nc1cccc2ccccc12` (stereo not drawn), with 13.4%.
Then `CCC(=O)c1ccc(O)c(CC=C(C)C)c1`, with 54.6% (active); and `CCC(CC)N1CCN(S(=O)(=O)c2ccc(OC)cc2)CC1`, with -0.3%; and `COc1cc(/C=C2\SC(=O)N(CC(=O)Nc3ccccc3F)C2=O)cc(Cl)c1O`, with 18.4%.
As for `COc1ccc2[nH]c3c(N4CCN(Cc5ccc6c(c5)OCO6)CC4)ncnc3c2c1`, the inhibition is 3.4%.
As for `COc1ccc(S(=O)(=O)Nc2ccc3c(c2)OCO3)cc1OC`, the figure is -22.1%; as for `Cc1cc(C(=O)COC(=O)c2ccc3c(c2)OCO3)c(C)n1Cc1cccs1`, -8.7%.
As for `COCCCn1c(SCC(=O)Nc2ccc(NC(C)=O)cc2)nc2sc3c(c2c1=O)CCC3`, the figure is 11.9%.
As for `CC(C)(C)n1nnnc1C(c1ccncc1)N1CCN(c2ccc(O)cc2)CC1` (stereo not drawn), the figure is -4.7%; as for `Cc1ccc(C23CC4CC(CC(NC(=O)NC(C)(C)CO)(C4)C2)C3)cc1`, -8.2%.
Turning to `CCn1cnc2cc(NS(=O)(=O)c3ccc(OC)c(OC)c3)ccc21`, the inhibition was 0%.
Then `CCOc1ncccc1C(=O)N1CCN(C(c2ccccc2)c2ccccc2)CC1`, with 43.5%.
Then `COc1ccc(CNc2ncnc3c2[nH]c2ccccc23)cc1`, with 23.3%; and `Nc1ccc2c(c1)OC1(CCCC1)O2`, with 69.9% (active).
Then `COc1ccccc1N1CCN(C(=O)C2CCN(S(=O)(=O)c3ccc4c(c3)CC(C)N4C(=O)C3CC3)CC2)CC1` (stereo not drawn), with 27%; and `Cc1cc(-n2c(C)cc(C(=O)CSc3nc4ccccc4c(=O)n3Cc3ccco3)c2C)no1`, with 18.1%.
Take `COc1cc2ncnc(NCc3ccccc3)c2cc1OC`: the inhibition is -17.4%.
Then `COc1cc2ccccc2cc1C(=O)Nc1ccc(NC(=O)c2cccs2)cc1`, with 60.7% (active); and `O=C(NCC(=O)N1CCN(c2ccccc2)CC1)c1ccccc1`, with -11.2%.
As for `Cc1cccc(Oc2ccc(N)cc2)c1`, the figure is -4%; as for `COc1ccc(-n2nc(C(=O)NCC(=O)N3CCN(Cc4ccccc4)CC3)c3ccccc3c2=O)cc1`, -1.4%.
Then `COc1ccc(-c2cn3c(C)c(C(=O)N4CCN(c5ccccc5F)CC4)sc3n2)cc1`, with 25.5%.
As for `CCOC(=O)c1sc2ccccc2c1OC(=O)c1ccccc1OC`, the inhibition was 22.4%.
Then `Cc1oc(-c2ccc(Cl)cc2)nc1CN1CCCC(C(=O)N2CCOCC2)C1` (stereo not drawn), with 10.7%; and `COc1ccc(-c2cc(C(F)(F)F)c(C#N)c(SCC(=O)O)n2)cc1`, with 9.7%.
Then `COc1nc(OC)nc(Oc2ccc(Cl)cc2[N+](=O)[O-])n1`, with 10.1%; and `Cc1cc(NC(=O)CSc2ccc3c(c2)OCCO3)no1`, with 14.9%.
